Screening results: PubChem, several laboratories
S1P4 antag = S1P4 receptor antagonists, primary screen, cell-based; Sphingosine 1-phosphate receptor 4 (Homo sapiens), O95977; inhibition, % at 4.98 µM; S1P4-expressing cells, antagonist mode, reporter read-out; actives 0.26% (n = 220,000); AID 1510, 2009; in the data active means inhibition above about 29%;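 further: 0% = wells stimulated with agonist and 100% = vehicle wells without agonist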
Target sequence (O95977 whole entry, looked up): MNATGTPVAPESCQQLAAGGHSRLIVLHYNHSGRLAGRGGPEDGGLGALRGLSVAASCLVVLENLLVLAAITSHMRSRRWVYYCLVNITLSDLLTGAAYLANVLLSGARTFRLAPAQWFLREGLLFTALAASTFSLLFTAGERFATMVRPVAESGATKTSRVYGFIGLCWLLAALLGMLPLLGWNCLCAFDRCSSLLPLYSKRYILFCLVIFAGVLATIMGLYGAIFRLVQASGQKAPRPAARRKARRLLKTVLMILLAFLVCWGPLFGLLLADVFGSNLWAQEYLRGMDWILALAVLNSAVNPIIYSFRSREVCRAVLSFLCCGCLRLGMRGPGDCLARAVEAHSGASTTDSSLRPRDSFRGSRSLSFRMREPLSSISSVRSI
Arbovirus inh = antivirals against arbovirus infection, primary screen, cell-based, full library, 10K replicate subset; arbovirus infection cell-based antiviral screen; inhibition, % at 10 µM; actives 0.37% (n = 200,000); in the data active means inhibition above about 30%
S1P3 antag = S1P3 receptor antagonists, primary screen, cell-based | Sphingosine 1-phosphate receptor 3 (Homo sapiens), Q99500 | CHO S1P3 NFAT-BLA reporter, FRET fluorescence, antagonist mode | inhibition, % at 4.98 µM | actives 0.27% (n = 170,000) | AID 485, 2006;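 active means inhibition above the plate cutoff, the mean inhibition of test wells on that plate plus 3 SD, cut at about 28% in these data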;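 further: cells challenged with S1P at its EC80 of 0.8 µM; blue over green emission ratio from cleaved BLA substrate after 4 h stimulation; 0% = S1P-stimulated wells and 100% = unstimulated DMSO-only wells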
DTT redox prof = compounds producing H2O2 with reducing agent – biochemical, NIH compound library profiling, artefact control for MLSCN library redox annotation, primary screen | DTT-dependent redox cycling H2O2, phenol red/HRP absorbance; 100% = 100 µM peroxide control, 0% = buffer | actives 0.03% (n = 200,000) | AID 878, 2007 | activation, % at 10 µM;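 active means activation of at least 50% relative to the plate's high and low controls in the primary single-dose screen; inactive means activation below 50%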;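 further: compound incubated with DTT at 0.8 mM final as the reducing agent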
p97 inhibitor = inhibitors of human p97 ATPase, primary screen, biochemical; Transitional endoplasmic reticulum ATPase (Homo sapiens), P55072; recombinant p97 ATPase, Kinase-Glo ATP luminescence, 3 h; inhibition, % at 8 µM; actives 0.42% (n = 220,000); in the data active means inhibition above about 15%;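 further: 0% = DMSO vehicle and 100% = wells lacking enzyme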
S1P4 agonist = S1P4 receptor agonists, primary screen, cell-based; actives 0.35% (n = 220,000); Sphingosine 1-phosphate receptor 4 (Homo sapiens), O95977; S1P4-expressing cell line, agonist reporter assay; activation, % at 4.98 µM; in the data active means activation above about 11%;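 further: 0% = DMSO vehicle and 100% = reference agonist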
Active calls of the source: *. Rows were chosen to be rich in hits. Some 1.6% of all compounds tested hit in one or more screens of this group.

Screening Cc1ccc(S(=O)(=O)Oc2ccc(C)cc2/C=N/N=C2\NC(=O)C(C)S2)cc1 (stereo unspecified) returned S1P4 antag -2.2, Arbovirus inh 30.3*, DTT redox prof 2.7, p97 inhibitor -1.8 and S1P4 agonist -1.2.
For COc1ccc(-n2nnnc2S(=O)(=O)CC(=O)N2CCCCC2)cc1 the results were S1P4 antag 54.4*, Arbovirus inh -27.3, S1P3 antag 18.3, DTT redox prof -0.7, p97 inhibitor 3.9 and S1P4 agonist -2.5.
COc1cccc(C2=CC(c3ccc(C)cc3)n3ncnc3N2)c1 (stereo unspecified) was read as S1P4 antag 5.2, Arbovirus inh 65.8*, S1P3 antag 20.6, DTT redox prof -0.4, p97 inhibitor 5.5 and S1P4 agonist -0.5.
Nc1nc(SCc2c(F)cccc2Cl)[nH]c(=O)c1-c1ccccc1 was read as S1P4 antag -14.7, Arbovirus inh 3.7, DTT redox prof 0.3, p97 inhibitor 1.3 and S1P4 agonist -2.8.
`CCCC(=O)N1N=C(c2ccccc2)CC1c1cn(C)c2ccccc12` (stereo unspecified) gave S1P4 antag -19.2, Arbovirus inh -18.3, S1P3 antag 7.1, DTT redox prof 0.5, p97 inhibitor -1.7 and S1P4 agonist 0.0.
Cc1cc(/C=C2/C(=N)N3C(=NC2=O)SN=C3S(C)(=O)=O)c(C)n1-c1ccc(F)cc1 was read as S1P4 antag -22.7, Arbovirus inh 37.1*, S1P3 antag 2.2, DTT redox prof -0.5, p97 inhibitor 2.4 and S1P4 agonist 0.2.
COc1ccc2c(c1)C(=O)[C@@H](OC(=O)NCc1ccc3c(c1)OCO3)[C@H](c1ccc(OC)c(Br)c1)O2 was read as S1P4 antag -3.8, Arbovirus inh -15.9, S1P3 antag 0.6, DTT redox prof 0.5, p97 inhibitor 6.3 and S1P4 agonist 1.7.
For COC(=O)[C@@H](NC(=O)CCc1nnc(-c2ccsc2)o1)C(C)C the results were S1P4 antag -17.6, Arbovirus inh 3.4, S1P3 antag -8.1, DTT redox prof -1.1, p97 inhibitor 6.3 and S1P4 agonist -0.1.
Fc1ccc2nc(Nc3nc4c(F)cccc4s3)sc2c1 was read as S1P4 antag -10.4, Arbovirus inh 34.2*, S1P3 antag -1.9, DTT redox prof 1.0, p97 inhibitor 2.8 and S1P4 agonist 2.1.
CCCc1nnc(NC(=O)CCC(=O)NCc2ccc(OC)cc2)s1 was read as S1P4 antag -3.6, S1P3 antag 2.6, p97 inhibitor 8.6 and S1P4 agonist -1.5.
For NC(=O)/C(=N\OC(=O)c1ccco1)c1nc(-c2ccc(Br)cc2)cs1 the results were S1P4 antag -8.4, Arbovirus inh 44.3*, DTT redox prof 0.8, p97 inhibitor -4.0 and S1P4 agonist -0.4.
`CCCn1nnnc1NC(=O)c1cc(Cl)ccc1Cl` gave S1P4 antag -11.9, Arbovirus inh -2.6, S1P3 antag 0.3, DTT redox prof 0.3, p97 inhibitor 1.1 and S1P4 agonist 0.1.
COc1ccc(C(CC(=O)O)NC(=O)COc2ccccc2)cc1OC (stereo unspecified) was read as S1P4 antag 4.5, Arbovirus inh 0.0, S1P3 antag -17.4, DTT redox prof 1.6, p97 inhibitor 0.2 and S1P4 agonist 2.1.
`O=C(Nc1ccc(OC(F)(F)F)cc1)Nc1cccc([N+](=O)[O-])c1` gave S1P4 antag -16.7, Arbovirus inh -29.6, S1P3 antag -14.6, DTT redox prof 0.3, p97 inhibitor 5.9 and S1P4 agonist 1.9.
Screening O=c1oc(-c2cccs2)nc2scc(-c3cccs3)c12 returned S1P4 antag -10.1, Arbovirus inh 71.0*, S1P3 antag -1.0, DTT redox prof 2.8, p97 inhibitor -1.0 and S1P4 agonist -1.0.
`CCc1nnc(NS(=O)(=O)c2ccc(N/C=C\C(=O)c3ccc4ccccc4c3)cc2)s1` gave S1P4 antag -7.9, Arbovirus inh 34.2*, S1P3 antag -3.5, DTT redox prof 0.4, p97 inhibitor 6.6 and S1P4 agonist 1.2.
`COc1cc2nc(/C=C/c3ccc(N(C)C)cc3)sc2cc1SC` gave S1P4 antag 23.3, Arbovirus inh -0.2, S1P3 antag 54.9*, DTT redox prof 2.2, p97 inhibitor 3.6 and S1P4 agonist 3.4.
Screening Cc1cc([N+](=O)[O-])ccc1NC(=O)c1cncc(Br)c1 returned S1P4 antag -17.6, Arbovirus inh 3.2, S1P3 antag 15.4, DTT redox prof -0.5, p97 inhibitor 1.0 and S1P4 agonist 0.7.
Screening CC(=O)c1ccc(N2CCN(C(=O)c3cc(-c4cccnc4)nc4ccc(Br)cc34)CC2)cc1 returned S1P4 antag -28.1, Arbovirus inh 32.1*, S1P3 antag 7.0, DTT redox prof 0.1, p97 inhibitor 0.0 and S1P4 agonist 1.3.
`O=C1c2cccc3cccc(c23)C(=O)N1CCCc1n[nH]c(=S)n1-c1ccccc1` gave S1P4 antag -11.1, Arbovirus inh -2.7, S1P3 antag 2.2, DTT redox prof -0.4, p97 inhibitor 1.7 and S1P4 agonist 1.3.
`CCCCCCn1c(COc2ccccc2F)nnc1SCC(=O)c1c(N)n(C)c(=O)n(C)c1=O` gave S1P4 antag -14.1, Arbovirus inh -29.1, S1P3 antag 16.3, DTT redox prof 0.0, p97 inhibitor 5.2 and S1P4 agonist 0.8.
For CC(=O)Nc1ccc(SCC(=O)N(CCC#N)c2cc(C)cc(C)c2)cc1 the results were S1P4 antag 9.2, Arbovirus inh 49.0*, DTT redox prof 0.2, p97 inhibitor 3.1 and S1P4 agonist -0.7.
For Cc1ccc(C(=O)N/C(=C\c2cccs2)C(=O)NCc2cccnc2)cc1 the results were S1P4 antag 1.8, Arbovirus inh 30.3*, S1P3 antag -13.1, DTT redox prof -0.1, p97 inhibitor 9.0 and S1P4 agonist 2.0.
Screening CCC(=O)NNc1nc2c(F)cc(F)cc2s1 returned S1P4 antag 8.8, Arbovirus inh -1.4, S1P3 antag 16.2, DTT redox prof -9.5, p97 inhibitor 15.7* and S1P4 agonist -1.9.
For Cc1ccc(C2C=C(c3ccccc3OC(F)F)Nc3ncnn32)cc1 (stereo unspecified) the results were S1P4 antag -4.9, Arbovirus inh 3.9, S1P3 antag 17.8, DTT redox prof -1.0, p97 inhibitor -4.6 and S1P4 agonist 2.1.
For CC1CCN(C(=O)CNC(=O)c2cccc(OC(F)F)c2)CC1 the results were S1P4 antag -4.0, Arbovirus inh 2.3, S1P3 antag -20.2, DTT redox prof -0.5, p97 inhibitor -0.2 and S1P4 agonist 1.5.
